Screens deposited in PubChem BioAssay by University of Pittsburgh Molecular Library Screening Center.
The entries come from a sample that favours hits as a whole.
HIV RNase H inh-1 – HIV-1 RT RNase H inhibitors, primary screen, biochemical, fluorescence; RT-RNase H RNA/DNA duplex cleavage; inhibition, % at 10 µM; 65,000 tested, 1.9% active; AID 565, 2006; in the data active = inhibition above about 50%
HIV RNase H inh-2 – HIV-1 RT RNase H inhibitors, retest, confirmation, biochemical; shares compounds with HIV RNase H inh-1; Recombinant RT RNase H, fluorescent RNA/DNA duplex cleavage; inhibition, % at 10 µM; 1,000 tested, 39% active; in the data active = inhibition above about 48%; inconclusive = no clear call, values can overlap the other calls
* marks the source's active call; other numbers are inactive results; ? = inconclusive.

SMILES	HIV RNase H inh-1	others
CSc1nsc(SCc2ccc(F)cc2)n1	-29.1
Cc1cc(C)n(CCc2nc(-c3cccs3)cs2)n1	-1.2
N#Cc1c(NC(=O)CCn2cnc3ccccc3c2=O)oc(-c2ccccc2)c1-c1ccccc1	3.6
COc1ccc(NC(=O)c2cc(Cl)ccc2NC(=O)c2ccco2)c(OC)c1	7.9
CCc1ccc2oc(=O)cc(CN3CCN(c4ccc(F)cc4)CC3)c2c1	11.0
Cc1ccc2c(c1)c1cccc3c1n2CCN3CCC(N)=O	8.7
Cc1nc(-c2ccccc2)sc1C(N)=O	-1.5
COc1ccc(N2CC(C)Cn3c2nc2c3c(=O)[nH]c(=O)n2C)cc1 (stereo unspecified)	-14.8
Cc1cc(C)c(C#N)c(=N)o1	92.8*	HIV RNase H inh-2=73.8*
Cc1ccc(-c2nnn(CC(=O)N(CC(=O)NC3CCCC3)c3cnc4ccccc4c3)n2)o1	9.6
CC(=O)CCn1c(=O)n(CCC(C)=O)c(=O)n(CCC(C)=O)c1=O	-10.8
CCN(CC)c1ccc(N=Cc2c(O)n(CCC3=CCCCC3)c(=O)[nH]c2=O)cc1	17.5
O=c1[nH]c2ccc(Br)cc2c(-c2ccccc2)c1N1CCOCC1	-3.2
Cc1ccc(Cn2ccc(NC(=O)c3c(-c4ccccc4Cl)noc3C)n2)cc1	-17.8
O=C(c1cccnc1)N1CCN(C(=O)c2ccccc2F)CC1	-1.6
CCCCOC(=O)CSCC(=O)Nc1cc(C)on1	70.9*	HIV RNase H inh-2=5.2
COc1ccc(-n2nc(C(=O)N3CCC(C#N)CC3)c3c4ccccc4n(C)c3c2=O)cc1	-13.5
Oc1ccccc1NCC(O)Cn1ccc2ccccc21 (stereo unspecified)	77.7*	HIV RNase H inh-2=28.7
N#Cc1ccsc1NC(=O)CSc1ncnc2ccccc12	26.5
Cc1ccc(CNc2ccc(O)cc2)cc1	57.1*	HIV RNase H inh-2=3.5
O=C(COc1ccccc1)N1CCN(C(=O)Cc2ccccc2)CC1	-6.9
CCn1c(SCC(=O)Nc2oc(-c3ccccc3)c(-c3ccccc3)c2C#N)nnc1-c1ccco1	64.1*	HIV RNase H inh-2=13.5
O=c1ccc2cc3c([nH]c4ccc(Br)cc43)oc-2c1O	87.7*	HIV RNase H inh-2=57.8*
Cc1ccc(C(=O)CSc2ccccn2)cc1	-9.2
Cc1ccc2c(c1C)NC(C(=O)O)C1CC=CC21 (stereo unspecified)	96.0*	HIV RNase H inh-2=68.7*
SMILES	HIV RNase H inh-1	others
Cc1ccccc1OCc1nc(-c2ccc(NC(=O)c3ccco3)cc2)no1	26.3
O=C(O)C1Nc2c(C(=O)N3CCOCC3)cccc2C2C=CCC12 (stereo unspecified)	76.8*	HIV RNase H inh-2=34.7
COC(=O)C1C(=O)N2CCCSC2=C(C#N)C1c1cccs1 (stereo unspecified)	-0.3
Cc1ccsc1C1NC(=O)c2ccccc2N1 (stereo unspecified)	-7.0
Cc1cc(Cl)ccc1OCC(=O)NCCC(=O)O	-12.5
O=C(NCCc1ccccc1)C1CC(c2ccccc2O)=NO1 (stereo unspecified)	-24.4
O=C(CC1Sc2ccccc2NC1=O)Nc1cccc(-c2nnc3n2CCCCC3)c1 (stereo unspecified)	20.1
Cc1csc(SCC(=O)c2cc(C)n(Cc3cccs3)c2C)n1	-75.0
CCOc1ccc(-n2c3nc4ccccc4nc3c3c(=O)n(Cc4ccco4)cnc32)cc1	4.0
C/C(=N\O)C(=O)NCCN1CCCCC1	-0.8
CC(=O)OC(C(=O)NC1CCCCC1)c1ccc(C#N)cc1 (stereo unspecified)	-5.7
O=C(CSc1nccc(=O)[nH]1)Nc1ccc(Br)c(Cl)c1	-6.2
COc1ccc(Cn2c3nc4ccccc4nc3c3c(=O)n(Cc4ccco4)c(C)nc32)cc1	61.7*
N#Cc1c(NC(=O)CSc2ncnc3sccc23)oc(-c2ccco2)c1-c1ccco1	73.7*	HIV RNase H inh-2=18.9
CCOC(=O)c1cnc(SCC(=O)c2ccccc2)nc1N	-8.2
Nc1nc(NC(=O)c2cccc(S(=O)(=O)N3CCCCCC3)c2)nc(-c2ccccc2)n1	66.3*	HIV RNase H inh-2=9.0
N#CC1=C(N)Oc2n[nH]c(-c3ccc(F)cc3)c2C1c1ccncc1 (stereo unspecified)	12.9
COC(=O)c1ccc(CN2C(=O)NC3(CCCCC3C)C2=O)o1 (stereo unspecified)	-1.5
CCOC(=O)CC(=O)CSc1[nH]c(=O)cc(C)c1C#N	-6.0
Nc1c(S(=O)(=O)c2ccccc2)c2nc3ccccc3nc2n1/N=C/c1ccco1	26.5
COc1cc2cc(C(c3nnnn3C3CCCC3)N3CCc4ccccc43)c(=O)[nH]c2cc1OC (stereo unspecified)	20.0
CC(C)(C)c1ccc(C(=O)C=[N+]=[N-])cc1	9.9
Cc1c(Cc2ccccc2)sc(N)c1C(N)=O	81.7*	HIV RNase H inh-2=?
O=S(=O)(NCCSc1nnc(-c2ccco2)n1-c1ccccc1)c1ccccc1	-14.8
O=C(c1ccccc1)c1ccccc1C(=O)N1CCOCC1	-2.1
SMILES	HIV RNase H inh-1	others
Cc1ccc(Cn2nnc3c(=O)n(Cc4ccccc4C)cnc32)cc1	-16.4
CCCCn1c(SCC(=O)Nc2cccc(OC)c2)nc2ccc(N3CCOCC3)cc2c1=O	50.6*
CCCCOc1ccc(-c2c(C#N)c(N)nc(SCC(N)=O)c2C#N)cc1	62.7*
CCn1c(SCC(=O)Nc2ccc3c(c2)c2ccccc2n3CC)nnc1-c1ccco1	100.2*	HIV RNase H inh-2=10.9
Cc1ccc(-c2nc3ncccc3o2)cc1NC(=O)Cc1ccc(Cl)cc1	10.7
COc1ccc(-n2cnnc2SCC(=O)c2cc(C)n(Cc3cccs3)c2C)cc1	1.3
Cc1sc(NC(=O)CSc2nnc(C)c(=O)[nH]2)c(C#N)c1C	2.1
COc1oc(-c2ccccc2)nc1C(F)(F)F	-5.5
O=c1c2cn[nH]c2[nH]c(=S)n1-c1ccccc1F	29.6
CC1(c2ccc(Cl)cc2)NC(=O)N(CC(=O)N2CCCC2)C1=O (stereo unspecified)	1.4
CC(=O)OCc1c(F)c(F)c(-n2nc(C)cc2C)c(F)c1F	3.4
OCCn1c(CSc2nc3ccccc3n2CCO)nc2ccccc21	-6.0
OCc1nc2ccccc2n1CC(O)Cn1ccc2ccccc21 (stereo unspecified)	-8.9
CC(C)Cn1c(N)c(C(=O)NCCN2CCOCC2)c2nc3ccccc3nc21	-36.3
Cc1ccc(C)c(N=C2NC(=O)CS2)c1	-13.7
COc1cccc(C2CC(=O)NC(SC)=C2C#N)c1 (stereo unspecified)	-25.3
O=C1NC(c2ccccn2)Nc2sc3c(c21)CCC3 (stereo unspecified)	-6.0
O=C(CSc1nc2ncccc2[nH]1)NCc1ccccc1	-8.9
CCCCC(CC)Cn1c2nc3ccccc3nc2c2c(=N)oc(C)nc21 (stereo unspecified)	67.7*	HIV RNase H inh-2=65.0*
CCOC(=O)c1cccc(NC(=O)CSc2nc3ccccc3c(=O)n2CCOC)c1	4.5
O=C(COc1ccc2c(c1)CCC2)N1CCc2ccccc21	-13.8
COCCNC(=O)c1c(N)n(/N=C/c2cccs2)c2nc3ccccc3nc12	-43.6
Cc1cc(C(=O)OCC(=O)N2CCN(c3ccccc3)CC2)c2ccccc2n1	-23.6
COC(=O)c1ccccc1NC(=O)CN(C)S(=O)(=O)c1cc(C)ccc1OC	0.9
O=S(=O)(c1cccc2c(S(=O)(=O)N3CCCC3)cccc12)N1CCCC1	-6.6
